Measurements reported in PubChem BioAssay AID1376 (SRMLSC, 2008).
Among all 220,000 compounds or so, about 530 (0.24%) were called active. The list comes from a sample in which actives are over-represented; it also holds similar structures and randomly drawn compounds. Entries with a potency or affinity are not part of this list. A number with no mark means an inactive call. Cut-off read from the data, not from the text of the source: active = inhibition above about 13%; inconclusive = no clear call, values can overlap the other calls; inactive = below that.

Target: Bifunctional protein GlmU (Mycobacterium tuberculosis (strain ATCC 25618 / H37Rv)) (UniProt P9WMN3)
Sequence (P9WMN3 whole entry, looked up): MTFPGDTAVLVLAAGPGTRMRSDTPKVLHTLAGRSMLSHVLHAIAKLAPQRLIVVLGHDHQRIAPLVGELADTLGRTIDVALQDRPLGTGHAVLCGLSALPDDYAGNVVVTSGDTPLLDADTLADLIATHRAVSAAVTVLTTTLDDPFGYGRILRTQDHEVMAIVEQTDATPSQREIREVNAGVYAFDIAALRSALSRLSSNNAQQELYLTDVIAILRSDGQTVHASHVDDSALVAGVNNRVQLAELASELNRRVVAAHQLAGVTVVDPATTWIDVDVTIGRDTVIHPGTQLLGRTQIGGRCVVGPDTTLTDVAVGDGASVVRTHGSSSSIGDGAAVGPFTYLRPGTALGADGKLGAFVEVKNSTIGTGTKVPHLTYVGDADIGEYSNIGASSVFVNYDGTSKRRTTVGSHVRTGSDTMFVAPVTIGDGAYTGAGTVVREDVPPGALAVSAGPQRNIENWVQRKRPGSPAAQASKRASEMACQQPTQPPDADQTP
Test: inhibition of mycobacterial GlmU enzyme – biochemical, glucosamine-1-phosphate acetyltransferase (AID 1376);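 note: 0% = complete reaction with vehicle and 100% = reaction without substrate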
Details: M. tuberculosis GlmU acetyltransferase enzyme assay; active compounds read high;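 tested at 30 µM in the primary screen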

With `CC1(C(=O)OCC(=O)Nc2ccc3ccccc3c2)CC1(Cl)Cl` (centres undefined) as the compound, how does the inhibition read?
The inhibition was 0.98%.

How did the inhibition turn out when `CC1=C(C(=O)Nc2ccccn2)C(c2ccc(Cl)cc2)NC(=S)N1` (centres undefined) was run?
Its inhibition is 2.47%.

`CC1=CC(=O)C(C(C)C)=C/C1=N/OS(=O)(=O)c1ccccc1` was tested. Which inhibition did it give?
Its inhibition is 1.82%.

For `O=C(NC1(C(F)(F)F)NC(=O)N(c2ccc(F)cc2)C1=O)c1cccs1` (centres undefined), which inhibition is on record?
The inhibition was -0.58%.

With `CC(CCc1ccccc1)NC(=O)C1CCCN(c2nnc(-n3cccc3)s2)C1` (centres undefined) as the compound, how does the inhibition read?
The inhibition was 7.96%.

Which inhibition does the source give for `O=C1NC(=S)S/C1=C\c1ccc(SCc2ccccc2)o1` here?
Its inhibition is 68.3% (active).

Which inhibition does the source give for `COc1ccc(-n2c(SCC(=O)NCCCN3CCCC3=O)nnc2C(C)N2CCCCC2)cc1` (centres undefined) here?
The inhibition was -0.73%.

For `O=C1CN(/N=C/c2ccc([N+](=O)[O-])o2)C(=O)N1`, which inhibition is on record?
Its inhibition is 0.61%.

Which inhibition does the source give for `O=C1c2ccccc2CC1(Cc1ccccc1)Cc1ccccc1` here?
Its inhibition is -4.43%.

Which inhibition does the source give for `COc1nc(-c2ccccc2)ccc1-c1noc(-c2cccs2)n1` here?
The inhibition was -3.99%.

How did the inhibition turn out when `Cc1cc(N2CCN(S(=O)(=O)c3ccccc3)CC2)c2ccccc2n1` was run?
The inhibition was -2.32%.

With `CCOC(=O)C1C(=O)NC(SCC(N)=O)=C(C#N)C1c1ccccc1OCC` (centres undefined) as the compound, how does the inhibition read?
The inhibition was 5.97%.

Which inhibition does the source give for `Cc1ccc2c(c1Cl)NC(C(=O)O)C1CC(Sc3ccccc3[N+](=O)[O-])C(Cl)C21` (centres undefined) here?
Its inhibition is 4.86%.

Which inhibition does the source give for `COC(=O)c1ccc(OCC(=O)c2ccccc2)cc1` here?
Its inhibition is 2.96%.

For `N#Cc1ccccc1NC1=CC(=O)CCC1`, which inhibition is on record?
Its inhibition is -6.37%.

Which inhibition does the source give for `O=c1[nH][nH]cc1C=Nc1ccccc1O` here?
Its inhibition is -0.91%.

With `C=CCOc1ccc(Br)cc1/C=C1/SC(=Nc2ccc(C(=O)O)cc2)NC1=O` as the compound, how does the inhibition read?
The inhibition was 15.9% (active).

For `Cc1ccccc1NC(=O)Nc1cc(-c2ccccc2)nn1C`, which inhibition is on record?
Its inhibition is -3.02%.

`CC1(C)CC(=O)C2=C(C1)NC(=O)CC2c1ccc(N(CCC#N)CCC#N)cc1` (centres undefined) was tested. Which inhibition did it give?
The inhibition was -4.28%.

`CCCCOc1ccc(NC2=NC3(CCCCC3)N=C(N)N2)cc1` was tested. Which inhibition did it give?
Its inhibition is -13.7%.

For `O=C(Nc1ccc(F)cc1F)N1CCN(c2ncccn2)CC1`, which inhibition is on record?
Its inhibition is 1.49%.

For `O=C1C2C3C=CC(C3)C2C(=O)N1CCCCN1C(=O)C2C3C=CC(C3)C2C1=O` (centres undefined), which inhibition is on record?
Its inhibition is 4.77%.

For `COc1cc(CNCc2c[nH]c3ccccc23)cc(OC)c1`, which inhibition is on record?
Its inhibition is 0.77%.

How did the inhibition turn out when `CCOc1ccc(OCC(=O)c2c(O)c3ccccc3oc2=O)cc1` was run?
Its inhibition is 14.2% (active).

For `COc1cc(Nc2ncnc(N)n2)cc(OC)c1OC`, which inhibition is on record?
Its inhibition is 3.26%.

How did the inhibition turn out when `CCOC(=O)CNC(=O)CSc1nc(N)cc(N)n1` was run?
Its inhibition is 1.79%.

Which inhibition does the source give for `O=C(c1cc(-c2ccc(Cl)cc2)on1)N1CCOCC1` here?
The inhibition was 3.17%.

For `O=c1cc(-c2ccc(O)cc2)oc2ccc(O)cc12`, which inhibition is on record?
The inhibition was -0.88%.

For `Cc1cc(C)n(CCc2nc(-c3ccc(C(C)(C)C)cc3)cs2)n1`, which inhibition is on record?
Its inhibition is -7.47%.

`CCN1CCN(C(=O)NCc2ccccc2)CC1` was tested. Which inhibition did it give?
Its inhibition is -0.69%.

Which inhibition does the source give for `CCSC1=N/C(=C\c2ccc(-c3ccccc3[N+](=O)[O-])o2)C(=O)S1` here?
Its inhibition is 6.21%.

With `CCOC(=O)c1[nH]c2ccc(OC)cc2c1NC(=O)c1ccc2c(c1)OCO2` as the compound, how does the inhibition read?
Its inhibition is -4.48%.

How did the inhibition turn out when `C=CCn1c(Sc2ncc([N+](=O)[O-])s2)n[nH]c1=O` was run?
Its inhibition is 7.87%.

With `N=C1/C(=C/c2ccc(-c3cccc(C(=O)O)c3)o2)C(=O)N=C2SC=C(c3ccccc3)N12` as the compound, how does the inhibition read?
Its inhibition is 53.6% (active).

Which inhibition does the source give for `O=C(O)CN1C(=O)/C(=C/c2ccc(SCc3ccccc3)o2)SC1=S` here?
The inhibition was 18.9%.

For `O=C(Nc1ccc(N2CCN(C(=O)c3cccs3)CC2)cc1)c1cccnc1`, which inhibition is on record?
Its inhibition is -0.33%.

For `CC1=C(C(=O)Nc2ccccn2)C(c2ccc(Br)cc2)NC(=S)N1` (centres undefined), which inhibition is on record?
The inhibition was 14.3% (active).

Which inhibition does the source give for `O=C(O)c1cc(N=Nc2c(O)ccc3ccccc23)cc(C(=O)O)c1` here?
Its inhibition is 25.6% (active).

With `CCOC(=O)c1ccc(NC2c3ccccc3C(=O)N2c2cccnc2)cc1` (centres undefined) as the compound, how does the inhibition read?
The inhibition was 1.04%.

How did the inhibition turn out when `Cc1csc(N/N=C/c2ccc(O)c([N+](=O)[O-])c2)n1` was run?
Its inhibition is 13.8% (active).

How did the inhibition turn out when `CCC(=O)OCCNc1cc(Sc2nccn2C)c2nonc2c1[N+](=O)[O-]` was run?
Its inhibition is 12.7%.

Which inhibition does the source give for `CN(Cc1cnn(C)c1)S(=O)(=O)c1cccc([N+](=O)[O-])c1` here?
Its inhibition is 2.06%.

With `Cc1ccc(C)c(N2C(=N)S/C(=C\c3ccc(-c4ccccc4C(=O)O)o3)C2=O)c1` as the compound, how does the inhibition read?
The inhibition was 13.1% (active).

`CSc1nccc(Oc2cncc(Cl)c2)n1` was tested. Which inhibition did it give?
Its inhibition is 2.56%.

Which inhibition does the source give for `Cn1c(=O)c(C(=O)Nc2ncccc2O)c(O)c2ccccc21` here?
The inhibition was 2.25%.

With `Cc1ccccc1NS(=O)(=O)c1ccc2[nH]cc(C(=O)N(C)Cc3ccco3)c(=O)c2c1` as the compound, how does the inhibition read?
The inhibition was 29.4% (active).

For `CCOC(=O)C1=C2N(C)c3ccccc3N2CCC1=O`, which inhibition is on record?
Its inhibition is 0.79%.

How did the inhibition turn out when `O=C(O)c1cc(-c2ccc(/C=N/Nc3ccc(Cl)cc3)o2)ccc1Cl` was run?
Its inhibition is -0.42%.

Which inhibition does the source give for `Cc1cccc(NNC(N)=S)c1C` here?
Its inhibition is 1.37%.
